Results on 61 molecules are retold here after PubChem BioAssay AID602292 (National Center for Advancing Translational Sciences (NCATS), 2012).

Hit rate of the full screen: of about 1,300 compounds, about 380 (29%) were called active. Inconclusive results (about 37%) are left out. The list shows a part of the results. Unmarked numbers belong to inactive results. The call rests on the fitted dose curve; in most records, active means well fitted inhibition curve with a large enough effect; inconclusive means small, poorly fitted or top-dose-only effect; inactive means flat fitted curve, though single readings scatter.
On the % scale 0 is the no-effect control and ±100 the full control effect; potency means the concentration at half of the fitted maximal effect.

Chain of Thyrotropin receptor (Homo sapiens) (P16473 whole entry, looked up): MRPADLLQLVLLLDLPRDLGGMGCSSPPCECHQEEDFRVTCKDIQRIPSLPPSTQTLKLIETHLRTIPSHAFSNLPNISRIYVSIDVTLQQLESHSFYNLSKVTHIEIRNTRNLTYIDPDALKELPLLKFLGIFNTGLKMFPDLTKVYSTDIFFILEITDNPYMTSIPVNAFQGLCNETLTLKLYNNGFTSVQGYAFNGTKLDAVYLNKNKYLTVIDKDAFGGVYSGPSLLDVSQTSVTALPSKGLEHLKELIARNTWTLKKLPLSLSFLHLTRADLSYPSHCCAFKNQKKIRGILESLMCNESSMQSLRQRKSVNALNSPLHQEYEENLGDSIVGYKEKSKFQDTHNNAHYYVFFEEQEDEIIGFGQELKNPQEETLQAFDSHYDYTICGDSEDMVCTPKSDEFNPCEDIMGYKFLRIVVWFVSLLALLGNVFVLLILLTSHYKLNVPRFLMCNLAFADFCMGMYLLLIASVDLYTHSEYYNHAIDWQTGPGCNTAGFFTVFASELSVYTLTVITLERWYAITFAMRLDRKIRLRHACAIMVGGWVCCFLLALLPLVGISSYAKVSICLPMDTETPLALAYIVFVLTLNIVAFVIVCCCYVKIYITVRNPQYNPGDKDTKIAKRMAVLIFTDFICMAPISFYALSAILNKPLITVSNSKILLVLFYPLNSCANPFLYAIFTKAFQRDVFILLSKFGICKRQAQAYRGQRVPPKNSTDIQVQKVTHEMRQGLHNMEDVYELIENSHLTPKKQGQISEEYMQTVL

This experiment concerns the target Thyrotropin receptor (Homo sapiens) (UniProt P16473). In words: qHTS for antagonists of the Thyroid Stimulation Hormone Receptor: Hit Validation in Primary Screen. Further: nearly all actives have a fitted effect of over 80% in size.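 On activity change, negative = inhibition: cAMP by competitive HTRF where cellular cAMP lowers the 665 nm FRET signal.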 The note with it: TSHR-expressing cells, cAMP antagonist mode; series mostly up to 58 µM; activity change, negative = inhibition: at the top concentration. The procedure, abridged:
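TSHR-expressing cells were pretreated with compound, then stimulated with TSH at EC80 (4nM final) for 2 hours at 37 deg C. Cellular cAMP measured by competitive HTRF (anti-cAMP cryptate, cAMP-d2) after 30 min at room temperature.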
On to `O=C(CSc1ccc2nnc(CCNC(=O)c3ccccc3)n2n1)NCc1ccc(F)cc1`, for which the “activity change, negative = inhibition” value is -0.864%.

As for `O=C(Nc1nnc(S(=O)(=O)N2CCCC2)s1)c1ccccc1F`, the “activity change, negative = inhibition” value is -9.65%. For the molecule `O=C(NCCc1ccccc1)c1cccnc1N1CCCCCC1`, the “activity change, negative = inhibition” value is -6.11%.

On to `C#C[C@]1(OC(C)=O)CCC2C3CCC4=CC(=O)CC[C@@H]4C3CC[C@@]21C` (stereo partly specified), for which the Potency is 13.5 µM (active).

Regarding `CC(C)(CNC(=O)C1c2ccccc2-c2ccccc21)N1CCOCC1`, the “activity change, negative = inhibition” value was 2.56%. For the molecule `CCc1nnc(NC(=O)c2ccc(Cl)c(S(=O)(=O)N3CCc4ccccc43)c2)s1`, the Potency is 7.57 µM (active). Take `CCOC(=O)C1(CCOc2ccccc2)CCN(Cc2cccc(OC)c2O)CC1`: the “activity change, negative = inhibition” value was 1.47%. As for `Cc1nn(-c2ccc(N3CCOCC3)nn2)c(C)c1CCC(=O)NCc1ccccc1F`, the “activity change, negative = inhibition” value is -2.51%. For `O=C(CSc1n[nH]c(=O)n1C1CC1)c1ccc2c(c1)OCCO2`, the “activity change, negative = inhibition” value is -2.97%. On to `C(=N\N1CCN(Cc2cccc3ccccc23)CC1)/c1cccnc1`, for which the “activity change, negative = inhibition” value was -9.51%. For the molecule `COc1ccc(/C=C/C(=O)Nc2nc(C)cc(C)n2)cc1OC`, the “activity change, negative = inhibition” value is -1.33%. As to `Cn1c(CNC(=O)C(Cc2ccccc2)NC(=O)c2ccccc2)cc(=O)n(C)c1=O` (stereo unspecified), the “activity change, negative = inhibition” value was -1.24%. Regarding `CC(=O)Nc1ccc(-c2csc(NC(=O)Nc3ccccc3)n2)cc1`, the Potency was 37.9 µM (active). As to `COc1cc(C(=O)NCCNC(=O)c2cnccn2)cc(OC)c1OC`, the “activity change, negative = inhibition” value was -3.03%.

As to `Cc1ccccc1Oc1cc(-n2ncc(Cl)c(Cl)c2=O)ncn1`, the Potency was 12 µM (active). On to `COC(=O)[C@H]1[C@H]2C[C@@H]3c4[nH]c5cc(OC)ccc5c4CCN3C[C@H]2C[C@@H](OC(=O)/C=C/c2cc(OC)c(OC)c(OC)c2)[C@@H]1OC`, for which the “activity change, negative = inhibition” value is -11.4%. In the case of `COCCNC(=O)CN1C(=O)c2cccc3cccc1c23`, the “activity change, negative = inhibition” value is -3.72%.

With `Cc1ccccc1CS(=O)(=O)c1nnc([C@H](Cc2ccccc2)NC(=O)OC(C)(C)C)o1`, the Potency is 37.9 µM (active). With `CCC(=O)NC1=C(Cl)C(=O)C(NC(=O)CC)=C(Cl)C1=O`, the Potency was 30.1 µM (active). On to `CC(=O)c1ccc(NC(=O)C(C)N(C)CC(=O)Nc2ccc(N3CCOCC3)cc2)cc1` (stereo unspecified), for which the “activity change, negative = inhibition” value was -4.26%. As for `COc1cc(C(C)=O)ccc1OCC(=O)Nc1ccc(C)c(S(=O)(=O)N2CCCCCC2)c1`, the Potency was 19 µM (active).

Regarding `COc1ccc(/C=C2\CC/C(=C\c3ccc(OC)c(OC)c3)C2=O)cc1OC`, the Potency is 19 µM (active). As for `O=[N+]([O-])c1c(Nc2cccc(O)c2)cc(Cl)c2nonc12`, the Potency is 10.7 µM (active). Take `O=C(CC1C(=O)NCCN1Cc1cccc(F)c1F)NCCCC1CCCC1` (stereo unspecified): the “activity change, negative = inhibition” value is -0.634%. On to `COc1ccc(-c2cc(C3CCN(c4cc(Cl)nc(N)n4)CC3)[nH]n2)cc1`, for which the Potency was 37.9 µM (active). For the molecule `CCCCNC(=O)c1sc(=S)n2c1[nH]c(=O)c1ccccc12`, the Potency is 4.78 µM (active). As to `Nc1ccn(Cc2ccccc2F)n1`, the “activity change, negative = inhibition” value is -2.59%.

`Nc1ccccc1N=Cc1ccc(-c2cccc(Cl)c2)o1`: the Potency was 37.9 µM (active).

With `Cc1cc(C)n2c(C)nnc2c1`, the “activity change, negative = inhibition” value is -0.576%. With `COc1ccc(-c2nn(-c3ccccc3)cc2/C=N/NC(=O)c2ccc(Br)o2)cc1`, the Potency was 9.53 µM (active).

As to `Cc1cc(/C=C2\Sc3ccccc3N2C)cc(C)[n+]1CC1CCCO1` (stereo unspecified), the Potency is 30.1 µM (active). As for `CC(=O)N1c2ccc(S(=O)(=O)NCCC(=O)Nc3cccc(Cl)c3)cc2CC1C` (stereo unspecified), the “activity change, negative = inhibition” value is -2.02%. As for `CCc1cc2c(NCc3ccccc3)nc(C)nc2s1`, the Potency is 23.9 µM (active). In the case of `Cc1ccc(CNC(=O)CCNC(=O)N2CCn3c2nc2ccccc23)cc1`, the “activity change, negative = inhibition” value was -3.49%. Regarding `CCCC(=O)Nc1nnc(CCc2ccccc2)s1`, the “activity change, negative = inhibition” value is -2.28%.

`CCOc1ccccc1NC(=O)CSc1nc2ccccc2c(=O)n1CC1CCCO1` (stereo unspecified): the “activity change, negative = inhibition” value was -5.07%. Consider `O=C(Cn1ncc(Cl)c(Cl)c1=O)N1CCN(S(=O)(=O)c2ccc3ccccc3c2)CC1`, for which the Potency is 9.53 µM (active). On to `CSc1nc(-c2ccc(Cl)cc2Cl)[nH]c(=O)c1C#N`, for which the Potency was 6.75 µM (active).

Take `CCOCCCNC(=O)C(NC(=O)c1ccc(=O)[nH]c1)c1ccc(Cl)cc1` (stereo unspecified): the “activity change, negative = inhibition” value is -2.3%. Regarding `O=C(NN=C1CCCC1)c1cc(Cl)cc(Cl)c1O`, the “activity change, negative = inhibition” value is -9.28%. As to `Cc1ccc(S(=O)(=O)N2CCN(C(=O)Cc3ccsc3)CC2)c(C)c1`, the “activity change, negative = inhibition” value was -0.288%. The same measure, in the same setting: the result for `Cc1cc(C)n2nc(SCC(=O)Nc3ccccc3C)nc2n1` reads 0.49%. As to `CCOc1ccccc1/C=C/c1onc(C)c1S(=O)(=O)N1CCC(C(=O)N2CCCCCC2)CC1`, the “activity change, negative = inhibition” value was -7.46%. With `CCOC(=O)COc1ccc(Br)cc1/C=C/c1[nH]c(=O)[nH]c(=O)c1[N+](=O)[O-]`, the Potency is 23.9 µM (active). Take `COc1cc(C(C(=O)NCc2ccccc2)N(C(=O)c2snc(C(N)=O)c2N)C2CCCC2)cc(OC)c1OC` (stereo unspecified): the “activity change, negative = inhibition” value was -6.63%. Regarding `COC(=O)Cc1c(C)[nH]n(-c2cc(Cl)cc(Cl)c2)c1=O`, the “activity change, negative = inhibition” value is -7.75%. On to `Cc1ccc(-n2nc3c(=O)n(C(C)C(=O)NC4CC4)nc(C)c3c2C)cc1` (stereo unspecified), for which the “activity change, negative = inhibition” value is -5.96%. `CC1=N/C(=C\c2ccc([N+](=O)[O-])cc2)C(=O)N1c1ccc(Cl)cc1`: the “activity change, negative = inhibition” value was -0.461%.

Turning to `Cc1ccc(O)c(N=Cc2cc(Cc3ccccc3)cc([N+](=O)[O-])c2O)c1`, the Potency was 16.9 µM (active).

`CC(C)N(C(=O)Cn1c(-c2cccnc2)ccc(C#N)c1=O)C(C)C`: the “activity change, negative = inhibition” value is -6.8%. As to `NC(=O)CSc1oc(-c2ccco2)nc1S(=O)(=O)c1ccccc1`, the “activity change, negative = inhibition” value is -12.3%.

As for `CC1=NN(C(N)=S)C(=O)C1N=Nc1ccc(Cl)cc1Cl` (stereo unspecified), the Potency is 30.1 µM (active). As for `COc1ccc(Br)cc1/C=N/NC(=O)CN1CCCCC1`, the “activity change, negative = inhibition” value is 0.691%.

As for `Cc1ccc(SCC(=O)NCc2ccccc2C)cc1`, the “activity change, negative = inhibition” value is -8.01%. Take `Cc1nc2ccccc2n1CC(=O)N/N=C\C=C\c1ccccc1`: the “activity change, negative = inhibition” value is -4.49%. On to `O=C1NC(=O)/C(=C/c2ccccc2Oc2ccc(Cl)cc2)S1`, for which the “activity change, negative = inhibition” value was -8.27%. For the molecule `Cc1ccc(C(=O)N2c3ccccc3N(Cc3ccccc3)C(=O)C2(C)C)cc1`, the Potency is 16.9 µM (active). With `CC(C)COc1cccc(-c2cc(C(=O)Nc3ccon3)c3ccccc3n2)c1`, the “activity change, negative = inhibition” value was -9.56%. As for `O=c1c2nncn2c2cccnc2n1CCNc1ncc(C(F)(F)F)cc1Cl`, the “activity change, negative = inhibition” value was -4.18%. In the case of `Cc1ccc(NS(=O)(=O)c2cc(C(=O)Nc3cccc([N+](=O)[O-])c3)ccc2C)cc1`, the Potency is 21.3 µM (active).

For the molecule `CCOc1cc(C(=O)NC2CC(C)(C)NC(C)(C)C2)cc(OCC)c1OCC`, the “activity change, negative = inhibition” value was -5.01%.
